Reference: article PMC5540273 (PLoS ONE, 2017)

These molecules were tested on T1, NDR1. Conditions: concentration: 1 μM, replicates: in singlicate; n = 1.
T1 construct: gene STK38
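Also: KINOMEscan kinase panel screen.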

Point of comparison: `Cc1c(Cn2c3ccccc3n3c(=O)cc(N4CCOCC4)nc23)cccc1C(F)(F)F` [GSK2306394], “%Inh” value 0%. Against it:
- COc1ccc(Nc2nccc(N3CCC(NC(=O)C(C)c4ccc(Cl)cc4)CC3)n2)cc1 (stereo not drawn) [GSK1379812] — higher, 39%
- CCc1ccc(-c2ccc3c(c2)-c2n[nH]cc2S(=O)(=O)N3C)cc1 — higher, 17%
- CC(=O)c1c(C)c2cnc(Nc3ccc(N4CCNCC4)cn3)nc2n(C2CCCC2)c1=O — the same, 0%
- Cn1cncc1C(=O)NC1CCN(c2ccnc(Nc3ccc(F)cc3)n2)C1 (stereo not drawn) [GSK1379717] — the same, 0%
- CNc1cc(-c2ccc3c(N)n[nH]c3c2)nc(N)n1 [GSK2224810] — higher, 16%
- CN1c2ccc(-c3ccc(C(N)=O)cc3)cc2-c2[nH]ncc2S1(=O)=O — higher, 26%
- COc1ccc(-c2coc3ccc(-c4nnc(C)o4)cc23)cc1 — higher, 8%
- Cc1ccc(NC(=O)Nc2ccccc2F)cc1-c1ccc(C(=O)Nc2ccncc2)cc1 [GSK1398477] — the same, 0%
- O=C(Nc1n[nH]c2nc(-c3ccco3)c(Br)cc12)C1CCN(Cc2ccccc2)C1.O=C(O)[C@H](O)[C@@H](O)C(=O)O (stereo not drawn) [SB-742034] — higher, 8%
- FC(F)(F)c1ccccc1-c1cc(-c2c[nH]nc2-c2ccccn2)ccn1 [GW679396] — higher, 22%
- COc1nccc(-c2c(-c3ccc(F)cc3)ncn2CCCN2CCOCC2)n1 [SB-282852] — higher, 16%
- COc1cccc(CNC(=O)NC2CCN(c3ccnc(Nc4ccc(F)cc4)n3)C2)c1 (stereo not drawn) [GSK1379723] — the same, 0%
- COC(=O)C(NC(=O)NC1CCN(c2ccnc(Nc3ccc(F)cc3)n2)C1)c1ccccc1 (stereo not drawn) [GSK1379712] — higher, 14%
- CNCc1ccc2nc(NC(=O)c3ccc(C(C)(C)C)cc3)cn2c1 — higher, 34%
- Cc1ccc(NC(=O)Nc2ccc(Cl)cc2)cc1-c1ccc(C(=O)Nc2ccncc2)cc1 [GSK1398472] — higher, 17%
- Cn1cncc1-c1cc2c(Nc3ccc(OCc4ccccc4)cc3)ncnc2cn1 [GW281179] — higher, 10%
- Fc1ccc(-c2nc3n(c2-c2ccncc2)CCS3)cc1 [GI98581] — the same, 0%
- COc1ccc(CSc2nnc(-c3ccc4ncsc4c3)o2)cc1C(F)(F)F — the same, 0%
- Cc1ccc(NC(=O)Nc2ccccc2)cc1-c1ccc(C(=O)Nc2ccncc2)cc1 [GSK1398471] — higher, 24%
- COc1ccc2cc(-c3nc(-c4ccccc4C(C)C)[nH]c3-c3ccncc3)ccc2c1 [SB-660566] — higher, 18%
- O=C1NC(=O)C(c2ccc(Cl)cc2)=C1Nc1cccc(Cl)c1 [SB-317651] — higher, 12%
- CC(C)c1cc(-c2ccc3c(N)n[nH]c3c2)nc(N)n1 [GSK2250882] — higher, 17%
- COC(=O)C(Cc1ccccc1)NC(=O)NC1CCN(c2ccnc(Nc3ccc(F)cc3)n2)C1 (stereo not drawn) [GSK1379714] — higher, 13%
- CS(=O)(=O)Cc1ccc(Nc2nccc(-c3c(-c4cccc(NC(=O)C5CCCCC5)c4)nn4ncccc34)n2)cc1 [GSK350559] — the same, 0%
- Nc1nccc(-c2c(-c3ccc(F)cc3)ncn2C2CCN(Cc3ccccc3)CC2)n1 [SB-219980] — higher, 39%
- CC(C)c1ccc(O)cc1Nc1ccnc2ccc(C(F)(F)F)cc12 [GW482059] — the same, 0%
- CNc1nc(-c2ccc3c(N)n[nH]c3c2)cc(N2C[C@@H](C(=O)NC3CCCCC3)OC[C@H]2C)n1 [GSK2375584] — higher, 29%
- CCn1c(-c2ccccc2)nc2cnccc21 [SB-733416] — the same, 0%
- CCCCc1nn2ncccc2c1-c1ccnc(NC2CC2)n1 [GW684374] — higher, 8%
- Nc1cccc(-c2ccc3c(N)n[nH]c3c2)n1 [GSK2192730] — higher, 23%
- CS(=O)(=O)CCNCc1nc(-c2ccc3ncnc(Nc4ccc(OCc5ccccc5)c(Cl)c4)c3c2)cs1.Cl [GW582764] — the same, 0%
- COc1cccc(NC(=O)Nc2ccc(C)c(-c3ccc(C(=O)Nc4ccncc4)cc3)c2)c1 [GSK1398474] — higher, 51%
- CC[C@@H]1CO[C@H](C(=O)Nc2ccccc2)CN1c1cc(-c2ccc3c(N)n[nH]c3c2)nc(NC)n1 [GSK2376236] — the same, 0%
- COc1ccc(CSc2nnc(-c3ccc4nccn4c3)o2)cc1C(F)(F)F — higher, 14%
- Nc1ncnc2occ(-c3ccc4c(c3)CCN4C(=O)Cc3cc(F)ccc3F)c12 [GSK2645446] — higher, 11%

The molecules below were run on NDR2. Conditions: concentration: 1 μM, replicates: in singlicate; n = 1.

Point of comparison: `CC(=O)c1c(C)c2cnc(Nc3ccc(N4CCNCC4)cn3)nc2n(C2CCCC2)c1=O`, “%Inh” value 0%. Against it:
- COc1ccc(Nc2nccc(N3CCC(NC(=O)C(C)c4ccc(Cl)cc4)CC3)n2)cc1 (stereo not drawn) [GSK1379812] — the same, 0%
- CCc1ccc(-c2ccc3c(c2)-c2n[nH]cc2S(=O)(=O)N3C)cc1 — the same, 0%
- Cn1cncc1C(=O)NC1CCN(c2ccnc(Nc3ccc(F)cc3)n2)C1 (stereo not drawn) [GSK1379717] — the same, 0%
- CNc1cc(-c2ccc3c(N)n[nH]c3c2)nc(N)n1 [GSK2224810] — higher, 19%
- CN1c2ccc(-c3ccc(C(N)=O)cc3)cc2-c2[nH]ncc2S1(=O)=O — higher, 3%
- COc1ccc(-c2coc3ccc(-c4nnc(C)o4)cc23)cc1 — higher, 9%
- Cc1ccc(NC(=O)Nc2ccccc2F)cc1-c1ccc(C(=O)Nc2ccncc2)cc1 [GSK1398477] — the same, 0%
- O=C(Nc1n[nH]c2nc(-c3ccco3)c(Br)cc12)C1CCN(Cc2ccccc2)C1.O=C(O)[C@H](O)[C@@H](O)C(=O)O (stereo not drawn) [SB-742034] — higher, 17%
- FC(F)(F)c1ccccc1-c1cc(-c2c[nH]nc2-c2ccccn2)ccn1 [GW679396] — the same, 0%
- COc1nccc(-c2c(-c3ccc(F)cc3)ncn2CCCN2CCOCC2)n1 [SB-282852] — the same, 0%
- COc1cccc(CNC(=O)NC2CCN(c3ccnc(Nc4ccc(F)cc4)n3)C2)c1 (stereo not drawn) [GSK1379723] — the same, 0%
- COC(=O)C(NC(=O)NC1CCN(c2ccnc(Nc3ccc(F)cc3)n2)C1)c1ccccc1 (stereo not drawn) [GSK1379712] — higher, 32%
- CNCc1ccc2nc(NC(=O)c3ccc(C(C)(C)C)cc3)cn2c1 — higher, 3%
- Cc1ccc(NC(=O)Nc2ccc(Cl)cc2)cc1-c1ccc(C(=O)Nc2ccncc2)cc1 [GSK1398472] — the same, 0%
- Cn1cncc1-c1cc2c(Nc3ccc(OCc4ccccc4)cc3)ncnc2cn1 [GW281179] — the same, 0%
- Fc1ccc(-c2nc3n(c2-c2ccncc2)CCS3)cc1 [GI98581] — the same, 0%
- COc1ccc(CSc2nnc(-c3ccc4ncsc4c3)o2)cc1C(F)(F)F — higher, 10%
- Cc1ccc(NC(=O)Nc2ccccc2)cc1-c1ccc(C(=O)Nc2ccncc2)cc1 [GSK1398471] — the same, 0%
- COc1ccc2cc(-c3nc(-c4ccccc4C(C)C)[nH]c3-c3ccncc3)ccc2c1 [SB-660566] — the same, 0%
- O=C1NC(=O)C(c2ccc(Cl)cc2)=C1Nc1cccc(Cl)c1 [SB-317651] — the same, 0%
- CC(C)c1cc(-c2ccc3c(N)n[nH]c3c2)nc(N)n1 [GSK2250882] — the same, 0%
- Cc1c(Cn2c3ccccc3n3c(=O)cc(N4CCOCC4)nc23)cccc1C(F)(F)F [GSK2306394] — higher, 58%
- COC(=O)C(Cc1ccccc1)NC(=O)NC1CCN(c2ccnc(Nc3ccc(F)cc3)n2)C1 (stereo not drawn) [GSK1379714] — higher, 14%
- CS(=O)(=O)Cc1ccc(Nc2nccc(-c3c(-c4cccc(NC(=O)C5CCCCC5)c4)nn4ncccc34)n2)cc1 [GSK350559] — higher, 17%
- Nc1nccc(-c2c(-c3ccc(F)cc3)ncn2C2CCN(Cc3ccccc3)CC2)n1 [SB-219980] — higher, 16%
- CC(C)c1ccc(O)cc1Nc1ccnc2ccc(C(F)(F)F)cc12 [GW482059] — the same, 0%
- CNc1nc(-c2ccc3c(N)n[nH]c3c2)cc(N2C[C@@H](C(=O)NC3CCCCC3)OC[C@H]2C)n1 [GSK2375584] — higher, 28%
- CCn1c(-c2ccccc2)nc2cnccc21 [SB-733416] — the same, 0%
- CCCCc1nn2ncccc2c1-c1ccnc(NC2CC2)n1 [GW684374] — higher, 10%
- Nc1cccc(-c2ccc3c(N)n[nH]c3c2)n1 [GSK2192730] — the same, 0%
- CS(=O)(=O)CCNCc1nc(-c2ccc3ncnc(Nc4ccc(OCc5ccccc5)c(Cl)c4)c3c2)cs1.Cl [GW582764] — the same, 0%
- COc1cccc(NC(=O)Nc2ccc(C)c(-c3ccc(C(=O)Nc4ccncc4)cc3)c2)c1 [GSK1398474] — the same, 0%
- CC[C@@H]1CO[C@H](C(=O)Nc2ccccc2)CN1c1cc(-c2ccc3c(N)n[nH]c3c2)nc(NC)n1 [GSK2376236] — higher, 5%
- COc1ccc(CSc2nnc(-c3ccc4nccn4c3)o2)cc1C(F)(F)F — higher, 12%
- Nc1ncnc2occ(-c3ccc4c(c3)CCN4C(=O)Cc3cc(F)ccc3F)c12 [GSK2645446] — the same, 0%
